# This excerpt belongs to a sample that is enriched for hits.
# Pf Dd2 growth: inhibitors of Plasmodium falciparum Dd2 growth; P. falciparum Dd2 growth, SYBR Green, 72 h; actives 4.3% (n = 120,000); Potency, µM (series often up to 28.9 µM), inactives show top-dose activity, negative = inhibition, hits mostly inhibitors; active = well fitted inhibition curve with a large enough effect;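 note: plate controls were DMSO vehicle for no effect and reference drug for full effect; nearly all actives have a fitted effect of over 65% in size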
#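 Readout: SYBR Green fluorescence, 485 nm excitation, 535 nm emission, after ~16 h lysis at 37C. Before that, Dd2-infected red cells (2.5% hematocrit) grew 72 h with compound, 29 uM top final concentration.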
# * hit, by the source's call; i = inactive; [ ] = another dose, or the depositor's remark. Potency is the fitted concentration of half-maximal effect.
SMILES,Pf Dd2 growth
CCN(CC)c1cc(CCC(=O)NCCOC)ccn1,3%
COc1ccc(-c2nnc(C[C@@H]3C[C@@H](C(C)C)[C@H](CNCc4ccncc4)C=C3C)o2)cc1,4µM*
COc1ccc(CN2CCc3nc(N4CCN(c5ccc(F)cc5)CC4)ncc3C2)c(OC)c1OC,11µM*
COc1ccc(CCNC(=O)Cc2c(C)c3cc4c(C)coc4c(C)c3oc2=O)cc1,-20%
O=CN1CCC(Cn2cnc3cccnc32)CC1,22%[44.1 µM]
Cn1cc(CC(=O)N2CCCc3ncc(C(=O)Nc4cccc(C(F)(F)F)c4)cc32)c2ccccc21,i
CCOc1ccc(NC(=O)Cn2cc(C(=O)c3ccccc3)c3ccccc32)cc1,26%
Cc1ccccc1[C@H]1C[C@@H](O)[C@@H](O)[C@@H]1NC(=O)c1ccc(C(F)(F)F)cc1,i
O=C(CN1CCCC1=O)N1CCC2(CC1)NCCc1c2[nH]c2ccccc12,19%
CC(=O)N1CCCN(Cc2nc(-c3cccc(C(F)(F)F)c3)oc2C)CC1,-18%
COc1ccccc1-c1nnc(C2CCN(S(=O)(=O)c3ccc(F)c(C)c3)CC2)o1,23%
COC1C(=O)N(c2cccc(F)c2)C12CCN(C(=O)c1cnc(C)cn1)CC2 (configuration not stated),-8%
CC(=O)c1[nH]c(C)c(C(=O)N[C@H]2[C@H]3CCO[C@H]3[C@@H]2N2CCCC2)c1C,0%
COc1ccc(N2CCN(C(=O)c3cn(CC(C)C)c(=O)c4c3c3ccccc3n4C)CC2)cc1,10µM*
O=S(=O)(c1cccc(Cl)c1)c1nnn2c1nc(NC1CCCC1)c1sccc12,13µM*
O=C(COc1ccccc1)NCC(c1ccc(Cl)cc1)N1CCOCC1 (configuration not stated),-4%
COc1ccc2nc(C[C@@H]3C[C@@H](C(C)C)[C@H](CNC(=O)COCC(=O)O)C=C3C)[nH]c2c1,-16%[44.1 µM]
CCNC(=O)c1coc(COc2ccc3c(c2)C(c2cccc(F)c2)N(C(=O)C(C)C)CC3)n1 (configuration not stated),0.71µM*
CC(C)(C)NC(=O)N1CCC2(CC1)C(=O)N(CC(=O)NCCc1ccccc1)CN2c1ccccc1,-15%
Cc1nc(CC(=O)N2CCn3nc(CCC(=O)N4CCC(O)CC4)cc3C2)n[nH]1,2%
CC(C)NC(=O)N1CCN(C(=O)C2CCNCC2)[C@@H](C(=O)N[C@H](Cc2c[nH]c3ccccc23)C(N)=O)C1,-1%
CN1C(=O)c2cccn2CC1C(=O)NCc1cccs1 (configuration not stated),7%
Cc1ccc(C(=O)N2CCC3(CC2)CC(N(Cc2ccccc2)C2CC2)CCO3)s1 (configuration not stated),1.6µM*
Cc1ccc(-n2c(C3CCN(C(=O)c4cc(Cl)ccc4F)CC3)n[nH]c2=O)cc1,i
O=c1cc(-c2ccncc2)oc2c(-c3cccc4[nH]ccc34)nccc12,10µM*
SMILES,Pf Dd2 growth
O=C(Nc1ccc(Br)c(F)c1)c1cnc(-c2ccccc2)nc1-c1ccncc1,-15%
Cc1onc(C(=O)NC2CCc3n[nH]c(=O)n3CC2)c1COc1ccccc1 (configuration not stated),-13%
Cc1ccc(NC(=O)Cn2cccc2-c2nc(-c3ccccc3)no2)c(Cl)c1,5%
O=C(C[C@@H]1CCNC[C@@H]1Cc1cc(-c2ccccc2)on1)NC1CC1,11%[44.1 µM]
COc1ccc(-c2ccc3nc(-c4ccc(C)c(F)c4)oc3c2)c(OC)c1OC,11%
O[C@@H]1CN(Cc2ccc(-c3ccn[nH]3)o2)CC[C@H]1c1ccc2c(c1)OCO2,-22%
Cc1ccc(S(=O)(=O)N(CC(O)Cn2c3ccccc3c3ccccc32)c2cccc(C(=O)N(C)C)c2)cc1 (configuration not stated),8.9µM*
COc1cccc([S+](=O)([O-])N2CCC3(CC2)C(=O)Nc2ccccc23)c1,-20%[44.1 µM]
CC1(C)C(=O)N(Cc2ccccc2)[C@H]2CN(Cc3cccc(C(=O)O)c3)C[C@H]2[S+]1(=O)[O-],33%
CNC(=O)c1ccc(CNc2nc(CCN)nc3sc(C)c(C)c23)o1,10µM*
COc1cccc(C2=CC(c3ccccc3F)n3c(nc4ccccc43)N2)c1 (configuration not stated),11%
COc1cccc(CC(=O)NCCC2CCN(C(=O)Nc3ccccc3C)CC2)c1,-10%
COc1ccc(Cl)cc1C(=O)N1CCC(N2CC3CC(C2)[C@H]2CCCC(=O)N2C3)CC1 (some centres not stated),2%
CCCC1(CO)CCCN(Cc2nnc(-c3cccnc3)o2)C1 (configuration not stated),-4%
COc1ccc(Cn2c(-c3ccc(Cl)cc3)nc(C)c(CCO)c2=O)cc1F,-23%
COc1ccccc1CCNC(=O)C1CCN(c2nnc(-n3cccc3CNc3ccc(C)cc3)s2)CC1,-10%
CC(=O)c1cccc(NC(=O)O[C@@H]2CO[C@H]3[C@@H]2OC[C@@H]3NC(=S)NC2CCCCC2)c1,i
COc1ccc(-c2cc(N3CCCC(NC(=O)c4cc(Cl)ccc4F)C3)n[nH]2)cc1 (configuration not stated),i
NS(=O)(=O)c1ccc(C(=O)NCCn2cccn2)cc1,4%
Cc1nnc(N2CCC(C(=O)NC(C)C)CC2)c2nn(-c3ccc(Cl)cc3)c(C)c12,27%
CCn1ncc(C(=O)N2C[C@@H](CO)[C@H](c3ccncc3)C2)c1C,-9%
CC(=O)Nc1cccc2ccc(OCc3nnc(C(=O)N4CCC[C@@H]4c4ccc(Br)cc4)n3Cc3ccccc3)cc12,11µM*
Cc1nn2c(c1-c1ccccc1[S+](C)(=O)[O-])N(Cc1ccccc1F)CCC2,i
CC(=O)N1CCC(C(=O)NCCc2ncc(C)n2C2CCC2)CC1,3%
